Screening results (PubChem BioAssay)
Rows were chosen to be rich in hits. Some 1.3% of all compounds tested hit in one or more screens of this group.
PKM2 activator: PKM2 (human) enzyme activation; P14618; purified PKM2, Kinase-Glo ATP luminescence, activation; response scale: 0% is enzyme alone, no compound; Potency, µM (top dose mostly 57.5 µM), for inactives: at the top dose activation, usual class: activators; 260,000 compounds, 0.34% hits; AID 1631; also: nearly all actives have a fitted effect of over 55% in size
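ATP formation by purified human PK-M2, quantified via coupled luciferase luminescence after 1 h at room temperature with 0.1 mM ADP and 0.5 mM PEP final.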
Apoferritin bind: binds horse apoferritin like a general anesthetic. 350,000 compounds, 0.074% hits. apoferritin/1-aminoanthracene competitive binding, fluorescence. P02791. AID 485281. Potency, µM (doses to about 77.5 µM), inactives show top-dose activity change, negative = displacement, actives largely listed as inhibitors; also: nearly all actives have a fitted effect of over 20% in size
Target sequence (P02791 2-175 limits assumed): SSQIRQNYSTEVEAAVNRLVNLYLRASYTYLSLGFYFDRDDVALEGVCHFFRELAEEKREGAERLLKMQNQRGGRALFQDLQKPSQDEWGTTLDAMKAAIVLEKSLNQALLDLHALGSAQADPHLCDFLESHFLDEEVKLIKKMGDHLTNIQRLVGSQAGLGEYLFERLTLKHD
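Horse-spleen apoferritin (10 uM) was mixed with 50% saturated 1-aminoanthracene in PBS, exposed to compounds for 10 min at room temperature, and read for fluorescence (ex 380 nm, em 535 nm). Competitive displacement was fitted with a four-parameter Hill equation.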
rTrxR1 inhibitor: rat TrxR1 inhibition; 390,000 compounds, 1% hits; Potency, µM (highest dose often 114 µM), without a hit: at the highest dose activity change, negative = inhibition, most hits filed as inhibitors; recombinant rTrxR1, NADPH fluorescence consumption, selenite substrate; O89049; AID 588453; also: nearly all actives have a fitted effect of over 65% in size
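Rat TrxR1 (90 nM in the dispensed reagent) was pre-reduced with 400 uM NADPH for 5 min at room temperature, then incubated with compound for 15 min. After 400 uM selenite was added, NADPH fluorescence (Ex 340/Em 450 nm) was followed for 8 min.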
TrxR1 substrate: rat thioredoxin reductase 1 substrate activity; O89049; purified TrxR1 substrate turnover, NADPH consumption readout; Potency, µM (series often up to 114 µM), for the others: top-dose activity change, negative = substrate turnover; 390,000 compounds, 0.01% hits; AID 588456; also: nearly all actives have a fitted effect of over 50% in size
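Rat TrxR1, dispensed at 90 nM, was prereduced with 400 uM NADPH (final) for 5 min at ~22 deg C, then incubated with compound 15 min before 400 uM selenite. A first-read NADPH fluorescence drop versus no-compound background flagged substrates.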
GALK inhibitor: inhibitors of human galactokinase; P51570; Purified GALK, Kinase-Glo residual ATP luminescence; Potency, µM (top dose mostly 57.5 µM), for inactives: at the top dose activity change, negative = inhibition, actives largely listed as inhibitors; 270,000 compounds, 0.007% hits
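5 nM enzyme, 35 uM ATP, 100 uM galactose, 20 mM HEPES pH8.0, 5 mM MgCl2; 1 h RT; residual ATP by Kinase-Glo Plus luminescence, qHTS format.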
mIDH1 inhibitor: blocks human mutant IDH1 R132H enzyme | O75874 | IDH1-R132H enzyme, NADPH consumption, diaphorase/resazurin fluorescence | Potency, µM (doses to about 76.6 µM), for the others: top-dose activity change, negative = inhibition, actives largely listed as inhibitors | 390,000 compounds, 0.093% hits; also: nearly all actives have a fitted effect of over 65% in size
Target sequence (O75874 whole entry R132H, stated change not applied): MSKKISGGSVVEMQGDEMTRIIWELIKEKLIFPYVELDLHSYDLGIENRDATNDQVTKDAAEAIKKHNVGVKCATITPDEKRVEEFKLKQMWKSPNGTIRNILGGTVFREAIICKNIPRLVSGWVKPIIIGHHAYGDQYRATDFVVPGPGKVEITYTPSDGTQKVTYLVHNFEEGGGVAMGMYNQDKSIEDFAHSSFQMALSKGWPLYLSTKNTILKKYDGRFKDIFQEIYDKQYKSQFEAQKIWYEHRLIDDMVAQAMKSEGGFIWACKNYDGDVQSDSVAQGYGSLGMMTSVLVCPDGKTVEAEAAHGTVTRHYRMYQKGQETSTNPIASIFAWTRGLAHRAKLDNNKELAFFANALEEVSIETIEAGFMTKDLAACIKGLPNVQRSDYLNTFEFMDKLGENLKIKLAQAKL
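IDH1-R132H (0.5 ug/mL dispensed) in pH 7.5 Tris buffer was preincubated 30 min with compound, then given a substrate mix of 0.016 mM NADPH and 2 mM alpha-KG for 80 min at room temperature; remaining NADPH was read by diaphorase/resazurin fluorescence.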
* marks the source's active call; other numbers are inactive results; [ ] = remark or other dose. Calls follow the shape of the dose curve; as a rule, active = well fitted curve in the direction sought with a large enough effect; inconclusive = small, poorly fitted or top-dose-only effect, or another doubt; inactive = no such curve, though single readings can be large; an effect the other way counts as inactive or inconclusive. % is scaled to controls: 0 for no effect and ±100 for the full control effect; potency is read from the fitted curve at half-maximal effect.

For O=C(CCl)N1CCN(C(=O)C2COc3ccccc3O2)CC1 (configuration not stated) the results were rTrxR1 inhibitor 28µM*, TrxR1 substrate 5% and mIDH1 inhibitor -1%.
For O=c1cc(CSc2nnnn2-c2ccccc2)nc2scc(-c3ccccc3)n12 the results were PKM2 activator 25µM*, Apoferritin bind -17%, rTrxR1 inhibitor 8%, TrxR1 substrate -1%, GALK inhibitor -2% and mIDH1 inhibitor 19%.
For CC(c1ccccc1)C1CC(=O)N(Cc2ccco2)C1=O (configuration not stated) the results were PKM2 activator inconclusive, Apoferritin bind -16%, rTrxR1 inhibitor 40µM*, TrxR1 substrate 3%, GALK inhibitor -4% and mIDH1 inhibitor -2%.
O=C(NCc1ccc2c(c1)OCO2)c1cc2c(s1)CSC2 was read as PKM2 activator 17%, Apoferritin bind -3%, rTrxR1 inhibitor 12%[57.1 µM], TrxR1 substrate 9%[57.1 µM] and mIDH1 inhibitor 1%.
COc1ccc(/C=C(/C(=O)c2cccs2)N2C=CC=CC2=C(C#N)C#N)cc1 was read as PKM2 activator 10%, Apoferritin bind -17%, rTrxR1 inhibitor 0.11µM*, TrxR1 substrate 2%, GALK inhibitor 2% and mIDH1 inhibitor -1%.
`C/C=C1\COC(C(=O)NCCCN2CCCC2=O)(C(F)(F)F)C=C1C=C(C)C` (configuration not stated) gave Apoferritin bind -4%, rTrxR1 inhibitor 3.2µM*, TrxR1 substrate -5% and mIDH1 inhibitor 1%[38.3 µM].
`Cc1c(NC(=O)C(F)(F)F)ccc2nc3c(=O)n(C)c(=O)n(C)c3nc12` gave Apoferritin bind 66%, rTrxR1 inhibitor 3%, TrxR1 substrate 8% and mIDH1 inhibitor 8%.
For COc1cc2cc(C)c(SCC(=O)N3CCN(C(=O)c4ccco4)CC3)nc2cc1OC the results were PKM2 activator 18µM*, Apoferritin bind -5%, rTrxR1 inhibitor inconclusive, TrxR1 substrate -10%, GALK inhibitor -1% and mIDH1 inhibitor -1%.
COc1ccc(CCNC(=O)Cc2c(C)c3c(cc(C)c4c(C)c(C)oc43)oc2=O)cc1 was read as Apoferritin bind -2%, rTrxR1 inhibitor 17%, TrxR1 substrate -1% and mIDH1 inhibitor -7%.
Screening CN(C)c1ccc(/C=C2/CCc3ccccc32)cc1 returned rTrxR1 inhibitor -8% and TrxR1 substrate -15%.
Screening COc1ccc(S(=O)(=O)Nc2ccc(F)c(Cl)c2)cc1OC returned PKM2 activator 16µM*, Apoferritin bind -11%, rTrxR1 inhibitor -6%, TrxR1 substrate -11%, GALK inhibitor 2% and mIDH1 inhibitor 10%.
Cc1cccc(C)c1N=Nc1c(C)cc(O)cc1C was read as PKM2 activator 0%[11.5 µM], Apoferritin bind 25µM*, rTrxR1 inhibitor -47%, TrxR1 substrate -1%[57.1 µM], GALK inhibitor 6% and mIDH1 inhibitor 0%.
`Cc1ccc(NC(CNS(=O)(=O)c2ccc(Cl)cc2)c2ccccc2)cc1` (configuration not stated) gave PKM2 activator 3%, Apoferritin bind 35%, rTrxR1 inhibitor 5%, TrxR1 substrate -6%, GALK inhibitor -2% and mIDH1 inhibitor -3%.
`CC(=O)c1ccc(C2CC34CN(Cc5cccc(Cl)c5)S(=O)(=O)C3CC2O4)cc1` (configuration not stated) gave Apoferritin bind -16%, rTrxR1 inhibitor 12%[57.1 µM] and TrxR1 substrate -1%.
For CC(=NNC(=S)Nc1ccc(C)cc1)c1ccccn1 the results were rTrxR1 inhibitor inconclusive, TrxR1 substrate -11% and mIDH1 inhibitor 0%.
For CCOC(=O)CSc1cc(C)c(C#N)c2nc3ccccc3n12 the results were PKM2 activator 2%, Apoferritin bind 0%, rTrxR1 inhibitor 1.1µM*, TrxR1 substrate 9%[57.1 µM], GALK inhibitor 1% and mIDH1 inhibitor -2%.
For Nc1nc(-c2ccc(NC(=O)c3ccco3)cc2)cs1 the results were Apoferritin bind 23%, rTrxR1 inhibitor -7%, TrxR1 substrate -3%[57.1 µM] and mIDH1 inhibitor 0%.
`COc1ccc(NC(=O)/C(Cl)=C(/Cl)S(=O)(=O)Cc2ccc(C)cc2)cn1` gave PKM2 activator 3%, Apoferritin bind inconclusive, rTrxR1 inhibitor 2.2µM*, TrxR1 substrate 11%[57.1 µM], GALK inhibitor 0% and mIDH1 inhibitor 2%.
`CNC(=O)c1cc(-c2cccs2)on1` gave rTrxR1 inhibitor inconclusive and TrxR1 substrate -2%.
`N#Cc1cc([N+](=O)[O-])ccc1NC(=O)COC(=O)CCC1CCCCC1` gave PKM2 activator 4%, Apoferritin bind 32µM* and GALK inhibitor -1%.
Cc1ccc2c(NC(=S)NC(=O)c3ccccc3)cccc2n1 was read as PKM2 activator -3%, Apoferritin bind inconclusive, rTrxR1 inhibitor 79µM*, TrxR1 substrate -22%, GALK inhibitor 5% and mIDH1 inhibitor -6%.
For Cc1ccc(S(C)(=O)=NC(=O)NC(=O)c2c(F)cccc2Cl)cc1 (configuration not stated) the results were PKM2 activator -1%, Apoferritin bind 21%, rTrxR1 inhibitor 11%[57.1 µM], TrxR1 substrate -21%[57.1 µM], GALK inhibitor -2% and mIDH1 inhibitor 1%.
For O=C(CNC(=O)c1ccc2c(c1)OCO2)N/N=C(Br)/C=C/c1ccccc1 the results were PKM2 activator -2%, Apoferritin bind 7.1µM*, rTrxR1 inhibitor 14%[57.1 µM], TrxR1 substrate 9%[57.1 µM], GALK inhibitor -1% and mIDH1 inhibitor 0%.
For COc1cc2nc(N3CCCN(C)CC3)nc(NC3CCN(Cc4ccccc4)CC3)c2cc1OC the results were rTrxR1 inhibitor 15%[57.1 µM] and TrxR1 substrate 116%[57.1 µM].
`CCOC(=O)/C=C(/C)N1N=C(c2ccc(OC)cc2)CC1c1cccc([N+](=O)[O-])c1` (configuration not stated) gave PKM2 activator 0%, Apoferritin bind -11%, rTrxR1 inhibitor 50µM*, TrxR1 substrate -11%, GALK inhibitor -1% and mIDH1 inhibitor 8%.
Screening CCOc1ccc(NC(=O)c2nc(S(=O)(=O)Cc3ccccc3C)ncc2Cl)cc1 returned rTrxR1 inhibitor 14µM* and TrxR1 substrate -3%.
CCOC(=O)N1C(=O)[C@](c2ccc(Cl)cc2)(C(C)C)N1C(=O)OCC was read as PKM2 activator -1%, Apoferritin bind -1%, rTrxR1 inhibitor 45µM*, TrxR1 substrate -7% and mIDH1 inhibitor -7%.
